Results on 7 molecules are retold here after PubChem BioAssay (NCI).

Each structure is given as a SMILES string. About 83,000 compounds went through this panel and 20% of them were active in at least one assay; those are over-represented in the sample as a whole.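 Plates (96-well) were seeded with cells, treated with compound at one concentration, and incubated for 48 hours before percent growth was determined.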 Unmarked numbers belong to inactive results. The source made the active and inactive calls. How the source made its calls: active means growth percent below 10; inactive means the rest.

Holding throughout (experiment): NCI-60 one-dose screen, 48 h (100 = growth as untreated, 0 = no growth, -100 = all killed)
What all share (conditions): 10 µM unless noted

The subject of test [1] is NCI-H23 lung.
Test [2] concerns NCI-H226 lung.
Test [3] has as its system NCI-H322M lung.
Test [4] has as its system HOP-62 NSCLC.
Test [5] deals with NCI-H460 lung.
Test [6] deals with HOP-92 NSCLC.
The subject of test [7] is NCI-H522 lung.
The test system of test [8] is A549/ATCC NSCLC.
In test [9] the test system is 786-0 renal.
Test [10] deals with COLO 205 colon.
In test [11] the test system is DU-145 prostate.
Test [12] relates to K-562 leukemia.
Test [13] has as its system MALME-3M melanoma.
In test [14] the test system is MDA-MB-231 breast.
Test [15] deals with RXF 393 renal.
Test [16] concerns SF-268 CNS.
The test system of test [17] is SF-295 CNS.
Test [18] deals with SF-539 CNS.
Test [19] has as its system UACC-257 melanoma.
For test [20], the system named is M14 melanoma.

On to `Nc1ccccc1NC(=O)c1ccc(CSc2nc(N3CCOCC3)c3cccn3n2)cc1`, for which the growth in [1] was 22.5%; in [2] it was 6.52% (active); in test [3] it was 22%; in test [4], 15.5%; in test [5], 15.3%; in test [6], -6.72% (active). The growth was -50.3% (active) in test [7]; 11.8% in test [8]; 17.3% in test [9]; -29% (active) in test [10]; 9.93% (active) in test [11]; 5.46% (active) in test [12]. For the same molecule, the growth is 30.9% in [13]; 18.8% in test [14]; -6.46% (active) in test [15]; 4.84% (active) in [16]; 2.8% (active) in test [17]; 15.2% in test [18]. Further, the figures for the growth in test [19] and in test [20] were -3.3% (active) and 5.11% (active), respectively.
Turning to `COc1cc(NC(=O)Nc2cnc(Nc3ccc(N4CCOCC4)cc3)nc2Oc2ccc(C(F)(F)F)cc2)cc(OC)c1`, the growth in test [1] is 105%; in [2] it was 97.7%; in [3], 106%; in test [4], 95.5%; in test [5] it was 105%; in test [6], 99%. Moreover, the growth is 95.9% in test [7]; 103% in test [8]; 109% in test [9]; 127% in [10]; 118% in [11]; 95.3% in test [12]. Further, the growth is 118% in test [13]; 96.7% in test [14]; 110% in test [15]; 101% in test [16]; 111% in test [17]; 103% in test [18]. For the same molecule, the growth in test [19] is 101%; in [20], 107%.
Regarding `FC(F)(F)c1ccc2c(Nc3cccc(C4CC(c5ccccc5)=NN4c4ccc(Cl)cc4)c3)ccnc2c1` (stereo not given), the growth in test [1] is 61%; in test [2] it was 68.1%; in [3], 68.7%; in [4], 60.2%; in [5], 59.1%; in test [6], 47.5%. Besides, the growth in [7] is 50.2%; in [8] it was 72.4%; in test [9] it was 77.1%; in [10] it was 58.1%; in test [11], 47.7%; in test [12], 6.6% (active). The growth in [13] is 83%; in test [14], 68%; in test [15], 74.2%; in test [16], 50.8%; in test [17], 57.8%; in test [18], 86.9%. The values for the growth in test [19] and in [20] were 73.8% and 41.2%, respectively.
As for `C=CCn1c(CN2CCN(c3cc4c(cc3F)c(=O)c(C(=O)O)cn4C3CC3)CC2)n[nH]c1=S`, the growth in test [1] is 104%; in test [2] it was 110%; in test [3], 88.6%; in test [4] it was 99.8%; in [5], 108%; in test [6], 104%. For the same molecule, the growth was 87.9% in [7]; 101% in [8]; 95.6% in test [9]; 102% in test [10]; 103% in [11]; 89.6% in test [12]. Further, the growth is 85.4% in [13]; 116% in test [14]; 115% in test [15]; 97.5% in [16]; 101% in [17]; 98.8% in [18]. Also, the growth in test [19] was 105%; in test [20] it was 107%.
As to `COc1cccc(C(=O)OCCn2nc3c4c(cccc42)C(=O)c2ccccc2-3)c1O`, the growth in test [1] was 44.2%; in test [2], 79.9%; in [3], 53.8%; in test [4], 39.5%; in [5], 28.2%; in test [6] it was 62.1%. The growth in test [7] was 24.8%; in test [8], 67.4%; in [9], 72.3%; in test [10] it was 107%; in test [11], 54.7%; in test [12], 13.7%. Also, the growth in test [13] is 62.6%; in [14], 62.2%; in test [15] it was 53%; in test [16] it was 55.8%; in test [17] it was 17.1%; in test [18] it was 9.58% (active). The growth in [19] is 79.4%; in test [20], 36.2%.
`O=C1Nc2ccc(Br)cc2/C1=N\N=C/c1cn(Cc2ccccc2)c2ccccc12`: the growth in test [1] is 94.4%; in test [2], 80.5%; in [3] it was 84%; in [4], 97.2%; in test [5] it was 51.9%; in [6] it was 106%. Further, the growth in test [7] is 83.9%; in [8], 91%; in test [9], 103%; in test [10], 114%; in test [11] it was 95.7%; in test [12], 67.4%. The growth in [13] was 115%; in test [14], 93.3%; in [15], 58.4%; in [16] it was 95%; in test [17], 95.9%; in [18] it was 99.4%. The values for the growth in [19] and in test [20] were 109% and 106%, respectively.
Take `CCOC(=O)c1c(C)nc2c(c1N)/C(=C/c1cccs1)C(=O)N2Cc1ccccc1`: the growth in test [1] is 74.5%; in test [2], 77.5%; in test [3], 91.9%; in test [4], 68.8%; in test [5], 67.1%; in test [6], 60.4%. For the same molecule, the growth in [7] was 58.3%; in [8], 77.9%; in test [9], 52.1%; in test [10], 61.3%; in test [11], 62%; in test [12], 34.7%. The growth in test [13] is 85.1%; in test [14], 55.4%; in [15], 40%; in test [16] it was 74.7%; in test [17], 88%; in test [18] it was 90.7%. Moreover, the growth in [19] was 74%; in [20], 73.8%.
